Unmarked numbers belong to inactive results. For some of these results: Results with a measured potency or affinity are listed apart. Active and inactive are the calls of the source. Unless noted, no rule for the calls is given here.

Assay [1] can be described thus: antimalarial activity against Dd2 strain (AID 2302;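 active = growth inhibition above 50% at the single 2 µM test dose, taken to imply half-maximal potency below 2 µM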;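 also: 0% = DMSO untreated growth and 100% = chloroquine plus artemisinin killed control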). Conditions: P. falciparum Dd2 in RBCs, LDH growth readout, 72 h; at 2 µM; active compounds read high.
A short description of assay [2]: human hepatoma cell viability loss – ATP luminescence, cytotoxicity control for P. falciparum antimalarial project, primary screen (AID 2303;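 active = inhibition above 50%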;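 also: 0% = DMSO wells and 100% = digitonin-killed cells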). To be noted: HepG2 viability, 24-48 h, at 10 µM, active compounds read high.
Assay [3] deals with L-lactate dehydrogenase (Plasmodium falciparum (isolate CDC / Honduras)) (UniProt Q27743). Briefly: PfLDH activity inhibition – cell lysate, 3D7 strain, counter-screen for P. falciparum growth inhibition project (AID 2304).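 Also: 0% = vehicle and 100% = reference inhibitor.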 Conditions: P. falciparum 3D7 crude extract, LDH APAD/NBT absorbance; at 2 µM; active compounds read high.
Sequence of L-lactate dehydrogenase (Plasmodium falciparum (isolate CDC / Honduras)) (Q27743 whole entry, looked up): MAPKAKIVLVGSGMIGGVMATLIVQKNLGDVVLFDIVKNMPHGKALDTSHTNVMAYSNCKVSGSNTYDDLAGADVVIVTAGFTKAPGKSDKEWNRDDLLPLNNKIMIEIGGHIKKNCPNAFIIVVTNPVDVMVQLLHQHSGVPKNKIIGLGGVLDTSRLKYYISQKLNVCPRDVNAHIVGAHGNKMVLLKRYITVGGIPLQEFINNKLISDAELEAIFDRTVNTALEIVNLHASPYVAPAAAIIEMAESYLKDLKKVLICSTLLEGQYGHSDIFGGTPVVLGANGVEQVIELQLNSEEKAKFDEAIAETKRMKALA
Assay [4] in a line: inhibition of 3D7 malaria parasite growth – strain 3D7 (AID 2306).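 Also: 0% = DMSO wells and 100% = chloroquine plus artemisinin control wells.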 To be noted: P. falciparum 3D7 erythrocytic growth, LDH absorbance, 72 h; at 2 µM; active compounds read high.
Assay [5] has as its target Calcium-dependent protein kinase 1 (Plasmodium falciparum (isolate 3D7)) (UniProt P62344). The experiment in a line: PfCDPK1 kinase inhibitors, biochemical, TCAMS library (AID 1159585; cut-off not given, nearly all actives have IC50 up to about 0.98 µM;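 also: inhibitors leave more ATP so luminescence rises with inhibition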). Conditions: recombinant PfCDPK1, Kinase-Glo ATP depletion luminescence.
The target of assay [6] is Plasmodium falciparum protein kinase 6 (PK6, PF3D7_1337100) (UniProt Q8IDW1). Briefly: PfPK6 kinase inhibitors, biochemical, TCAMS library (AID 1159586). To be noted: recombinant PfPK6, Kinase-Glo ATP depletion luminescence.
Sequence of Plasmodium falciparum protein kinase 6 (PK6, PF3D7_1337100) (Q8IDW1 1-305): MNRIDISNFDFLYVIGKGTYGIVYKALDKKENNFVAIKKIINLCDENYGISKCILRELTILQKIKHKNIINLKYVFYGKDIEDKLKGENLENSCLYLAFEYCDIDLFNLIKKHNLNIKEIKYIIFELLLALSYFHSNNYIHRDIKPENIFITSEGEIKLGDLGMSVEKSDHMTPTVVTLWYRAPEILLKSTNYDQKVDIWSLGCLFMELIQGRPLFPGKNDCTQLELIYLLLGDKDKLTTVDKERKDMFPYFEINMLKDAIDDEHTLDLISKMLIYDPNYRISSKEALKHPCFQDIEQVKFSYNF
The target in assay [7] is Protein kinase 7 (PK7), Plasmodium falciparum 3D7 (PF3D7_0213400) (UniProt Q7YTF7). The experiment in a line: inhibition of Plasmodium PK7 catalytic activity – biochemical, TCAMS antimalarial set, Kinase-Glo luminescence (AID 1159587). To be noted: recombinant PfPK7, Kinase-Glo ATP depletion luminescence.
Sequence of Protein kinase 7 (PK7), Plasmodium falciparum 3D7 (PF3D7_0213400) (Q7YTF7 1-343): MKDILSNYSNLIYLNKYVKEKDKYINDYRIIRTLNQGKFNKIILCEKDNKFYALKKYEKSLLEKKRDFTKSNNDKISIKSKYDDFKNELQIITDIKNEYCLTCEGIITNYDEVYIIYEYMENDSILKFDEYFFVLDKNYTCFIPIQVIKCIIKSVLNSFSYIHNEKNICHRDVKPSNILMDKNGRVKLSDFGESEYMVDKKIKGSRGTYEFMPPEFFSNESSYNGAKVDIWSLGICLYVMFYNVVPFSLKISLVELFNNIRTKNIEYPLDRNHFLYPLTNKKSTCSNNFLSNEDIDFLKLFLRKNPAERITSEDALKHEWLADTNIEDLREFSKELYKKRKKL
Assay [8] addresses Calcium-dependent protein kinase 4 (Plasmodium falciparum (isolate 3D7)) (UniProt Q8IBS5). The experiment in a line: PfCDPK4 kinase inhibitors, biochemical, TCAMS library (AID 1159588; cut-off not given, nearly all actives have IC50 up to about 0.91 µM). To be noted: recombinant PfCDPK4, Kinase-Glo ATP depletion luminescence.

Sequence of Calcium-dependent protein kinase 1 (Plasmodium falciparum (isolate 3D7)) (P62344 whole entry, looked up): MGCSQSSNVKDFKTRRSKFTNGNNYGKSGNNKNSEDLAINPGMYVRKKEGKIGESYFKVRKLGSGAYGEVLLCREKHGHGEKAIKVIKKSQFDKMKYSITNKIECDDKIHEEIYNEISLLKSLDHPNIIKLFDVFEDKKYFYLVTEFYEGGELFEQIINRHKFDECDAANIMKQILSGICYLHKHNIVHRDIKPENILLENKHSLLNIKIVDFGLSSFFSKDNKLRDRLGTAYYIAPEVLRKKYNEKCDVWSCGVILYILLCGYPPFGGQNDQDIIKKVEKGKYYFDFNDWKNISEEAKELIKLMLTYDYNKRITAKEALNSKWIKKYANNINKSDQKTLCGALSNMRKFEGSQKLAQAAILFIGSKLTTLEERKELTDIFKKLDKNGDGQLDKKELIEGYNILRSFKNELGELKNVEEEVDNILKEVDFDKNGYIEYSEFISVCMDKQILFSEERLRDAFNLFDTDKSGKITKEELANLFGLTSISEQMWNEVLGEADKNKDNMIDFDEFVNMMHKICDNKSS
Sequence of Calcium-dependent protein kinase 4 (Plasmodium falciparum (isolate 3D7)) (Q8IBS5 whole entry, looked up): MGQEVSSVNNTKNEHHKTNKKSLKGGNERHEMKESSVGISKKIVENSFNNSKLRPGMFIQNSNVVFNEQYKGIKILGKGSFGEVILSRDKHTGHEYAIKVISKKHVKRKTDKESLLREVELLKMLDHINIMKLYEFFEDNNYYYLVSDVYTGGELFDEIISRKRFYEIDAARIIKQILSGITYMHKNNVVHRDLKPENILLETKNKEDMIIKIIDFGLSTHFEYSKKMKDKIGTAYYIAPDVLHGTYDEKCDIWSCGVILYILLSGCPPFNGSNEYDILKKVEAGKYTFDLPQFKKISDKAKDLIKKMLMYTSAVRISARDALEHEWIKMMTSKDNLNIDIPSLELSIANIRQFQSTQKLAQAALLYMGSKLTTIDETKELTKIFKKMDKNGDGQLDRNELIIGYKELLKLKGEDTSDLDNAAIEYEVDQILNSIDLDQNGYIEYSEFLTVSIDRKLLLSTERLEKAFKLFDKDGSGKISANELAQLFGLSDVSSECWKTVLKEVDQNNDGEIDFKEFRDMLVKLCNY

Consider `CC(C)N1CCC(NCc2ccc(-c3ccc(Cl)cc3)cc2)CC1`, for which the values for the growth inhibition in assay [1] and in assay [4] were 48% and 99% (active), respectively. Also, the figures for the inhibition in assay [2] and in assay [3] were 50% (active) and -3%, respectively. Further, the result in assay [5], in assay [6], in assay [7] and in assay [8] was inactive.
Turning to `Cc1cccc2[nH]c(-c3cccc(-c4ccc(NC(=O)Nc5ccc(Cl)cc5)cc4)c3)nc12`, the values for the growth inhibition in assay [1] and in assay [4] were 96% (active) and 100% (active), respectively. For the same compound, the inhibition in assay [2] is 63% (active); in assay [3], 0%. Further, the result in assay [5], in assay [6], in assay [7] and in assay [8] was inactive.
With `COc1ccc2nccc(NN=Cc3cccc(Cl)c3)c2c1`, the figures for the growth inhibition in assay [1] and in assay [4] were 99% (active) and 100% (active), respectively. In addition, the values for the inhibition in assay [2] and in assay [3] were 1% and 3%, respectively. Further, the result in assay [5], in assay [6], in assay [7] and in assay [8] was inactive.
As to `CC(C)NCc1ccc(-c2cccc(NC(=O)c3cccc(Cl)c3)c2)cc1`, the growth inhibition in assay [1] is 87% (active); in assay [4] it was 100% (active). Besides, the inhibition in assay [2] was 24%; in assay [3], 1%. Moreover, the result in assay [5], in assay [6], in assay [7] and in assay [8] was inactive.
For `COc1ccc(OC)c2c1CCN(CCN1CCC(C(=O)Nc3ccc(C(=O)Nc4ccc(Cl)cc4)cc3)CC1)C2`, the growth inhibition in assay [1] and in assay [4] was 100% (active) throughout. For the same compound, the inhibition in assay [2] is 25%; in assay [3], -2%. The outcome in assay [5], in assay [6], in assay [7] and in assay [8] was inactive.
On to `Nc1ncc(-c2cc3ccccc3o2)c(N)n1`, for which the growth inhibition in assay [1] was 2%; in assay [4], 81% (active). Also, the inhibition in assay [2] is -3%; in assay [3] it was 0%. Also, the outcome in assay [5], in assay [6], in assay [7] and in assay [8] was inactive.
For `C=CCN1C(=O)C(=Cc2cc(Br)ccc2O)SC1=Nc1ccccc1`, the figures for the growth inhibition in assay [1] and in assay [4] were 55% (active) and 96% (active), respectively. Also, the inhibition in assay [2] and in assay [3] was -4% in each case. For the same compound, the outcome in assay [5], in assay [6], in assay [7] and in assay [8] was inactive.
On to `c1ccc(Oc2ccc(Nc3ccnc(Nc4ccc(CN5CCOCC5)cc4)n3)cc2)cc1`, for which the growth inhibition is 38% in assay [1] and 92% (active) in assay [4]. Moreover, the results for the inhibition in assay [2] and in assay [3] were 46% and -4%, respectively. For the same compound, the outcome in assay [5], in assay [6], in assay [7] and in assay [8] was inactive.
Take `O=C(Nc1cccc(Cl)c1)N[C@H]1CCN(Cc2ccc(OCCCN3CCCCC3)cc2)C1`: the results for the growth inhibition in assay [1] and in assay [4] were -3% and 99% (active), respectively. In addition, the results for the inhibition in assay [2] and in assay [3] were 15% and 1%, respectively. Moreover, the result in assay [5], in assay [6], in assay [7] and in assay [8] was inactive.
On to `COc1ccccc1N1CCN(CCCCNC(=O)c2ccc(NC(=O)c3cc4ccccc4o3)cc2)CC1`, for which the growth inhibition is 2% in assay [1] and 84% (active) in assay [4]. For the same compound, the inhibition was 9% in assay [2] and -1% in assay [3]. Moreover, the outcome in assay [5], in assay [6], in assay [7] and in assay [8] was inactive.
Take `c1ccc2c(NCCCCCCCCCNc3ccnc4ccccc34)ccnc2c1`: the values for the growth inhibition in assay [1] and in assay [4] were 100% (active) and 101% (active), respectively. The inhibition is 57% (active) in assay [2] and -3% in assay [3]. For the same compound, the outcome in assay [5], in assay [6], in assay [7] and in assay [8] was inactive.
Take `COc1cc(OC)c(NC(=O)Nc2ccnc3ccccc23)cc1Cl`: the growth inhibition in assay [1] was 9%; in assay [4] it was 97% (active). The inhibition in assay [2] is 19%; in assay [3], -2%. The result in assay [5], in assay [6], in assay [7] and in assay [8] was inactive.
With `CCC[C@@H]([C@@H](CC1CCC(C)CC1)C(=O)N[C@@H](CCCNc1ncccn1)C(=O)Nc1nccs1)N(O)C=O` (stereo not given in full), the growth inhibition in assay [1] and in assay [4] was 98% (active) each time. In addition, the inhibition in assay [2] is 10%; in assay [3], 5%. Moreover, the outcome in assay [5], in assay [6], in assay [7] and in assay [8] was inactive.
In the case of `CC(=O)N(C)c1cccc(C(=O)Nc2cccc(-c3cccc(-c4nc5ccc(C(F)(F)F)cc5[nH]4)c3)c2)c1`, the figures for the growth inhibition in assay [1] and in assay [4] were 41% and 97% (active), respectively. Also, the inhibition was 49% in assay [2] and -5% in assay [3]. In addition, the outcome in assay [5], in assay [6], in assay [7] and in assay [8] was inactive.
Turning to `CC(CNCc1cn(Cc2cc(Br)cc(Br)c2)c2ccccc12)CNc1cc(=O)c2ccccc2[nH]1` (stereo not given), the growth inhibition was 50% (active) in assay [1] and 100% (active) in assay [4]. The inhibition in assay [2] is 10%; in assay [3], 6%. Further, the result in assay [5], in assay [6], in assay [7] and in assay [8] was inactive.
As for `O=C(CCn1c2ccccc2c2ccccc21)NN=Cc1ccco1`, the growth inhibition in assay [1] was -3%; in assay [4], 96% (active). The inhibition was 6% in assay [2] and -3% in assay [3]. Besides, the outcome in assay [5], in assay [6], in assay [7] and in assay [8] was inactive.
Turning to `COc1cccc(-c2cccc(NC(=O)C3CCN(Cc4ccc(O)cc4)CC3)c2)c1`, the growth inhibition in assay [1] and in assay [4] was 97% (active) throughout. In addition, the inhibition was 9% in assay [2] and 0% in assay [3]. For the same compound, the outcome in assay [5], in assay [6], in assay [7] and in assay [8] was inactive.
With `O=C(Nc1ccc(OC2CCN(Cc3ccccc3)CC2)c(Cl)c1)c1ccco1`, the growth inhibition in assay [1] and in assay [4] was 96% (active) throughout. Further, the figures for the inhibition in assay [2] and in assay [3] were 8% and 6%, respectively. The result in assay [5], in assay [6], in assay [7] and in assay [8] was inactive.
In the case of `CC1Cc2ccccc2N1S(=O)(=O)c1cccc(C(=O)Nc2nc(-c3ccccn3)cs2)c1` (stereo not given), the values for the growth inhibition in assay [1] and in assay [4] were 77% (active) and 84% (active), respectively. Also, the inhibition in assay [2] is 32%; in assay [3] it was -2%. For the same compound, the outcome in assay [5], in assay [6], in assay [7] and in assay [8] was inactive.
Consider `O=C(N[C@H]1CCCC[C@H]1C(=O)O)c1ccccc1`, for which the growth inhibition in assay [1] is 3%; in assay [4], 95% (active). The inhibition was 7% in assay [2] and -5% in assay [3]. For the same compound, the outcome in assay [5], in assay [6], in assay [7] and in assay [8] was inactive.

The values are drawn from PubChem BioAssay.
